The results in this text go back to PubChem BioAssay (NCI).

Test systems include T-47D breast; BT-549 breast; MDA-MB-435 melanoma; MCF7 breast; HCT-116 colon; HCC-2998 colon; KM12 colon; SW-620 colon.
Common to all, as to assay: NCI-60 one-dose screen, 48 h (100 = growth as untreated, 0 = no growth, -100 = all killed)
What all share (conditions): 10 µM unless noted

Molecules are shown by their SMILES. About 83,000 compounds went through this panel and 20% of them were active in at least one assay; those are over-represented in the sample as a whole.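 For each line, cells grew in 96-well plates with the test compound present at a single concentration for 48 hours.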 Unmarked numbers belong to inactive results. Calls of active or inactive are those of the source. How the source made its calls: active means growth percent below 10; inactive means the rest.

On to `O=C(Nc1ccc(-n2cc(-c3ccncc3)c(-c3ccc(O)c(Cl)c3)n2)cc1)Nc1ccc(Cl)c(C(F)(F)F)c1`, for which the growth is 29.2% with T-47D breast; -19.4% (active) in the assay on BT-549 breast; -0.731% (active) in the assay with MDA-MB-435 melanoma; 15% with MCF7 breast; 6.73% (active) in the assay on HCT-116 colon; 22% in the assay on HCC-2998 colon. The growth in the assay on KM12 colon is 6.77% (active).
Turning to `COc1ccc(OC)c(NCC(=O)n2nc(/C=C\c3ccc(O)c(OC)c3)cc2/C=C\c2ccc(O)c(OC)c2)c1`, the growth is 15.5% in the assay on T-47D breast; 17.1% with BT-549 breast; 5.88% (active) in the assay with MDA-MB-435 melanoma; 9.13% (active) with SW-620 colon; 18% in the assay on HCC-2998 colon; 11.1% with KM12 colon.
For the compound `CNCCCOc1c(Br)cc(CCNC(=O)/C(Cc2cc(Br)c(OC)c(Br)c2)=N/O)cc1Br`, the growth in the assay on T-47D breast was -27.5% (active); with BT-549 breast, 48%; in the assay on MDA-MB-435 melanoma, -59.6% (active); in the assay on MCF7 breast it was -40.3% (active); with HCT-116 colon, -91.6% (active); in the assay on HCC-2998 colon, -49.5% (active). The growth in the assay with KM12 colon is -1.14% (active).
For the compound `c1ccc(OCC[P+](c2ccccc2)(c2ccccc2)c2ccccc2)cc1`, the growth in the assay on T-47D breast was 6.07% (active); in the assay on BT-549 breast, 19.6%; in the assay on MDA-MB-435 melanoma, 4.66% (active); with MCF7 breast, 20%; in the assay with HCT-116 colon it was 15.6%; in the assay with HCC-2998 colon, 5.3% (active). Besides, the growth with KM12 colon was 14.9%.
`COc1ccc(/C=C2/C(=O)Nc3cc(Cl)c(-c4csc(N)n4)cc32)cc1`: the growth in the assay with T-47D breast was 23.5%; in the assay with BT-549 breast it was 33.4%; with MDA-MB-435 melanoma, -14.4% (active); in the assay on MCF7 breast, 25%; in the assay with HCT-116 colon, 36.2%; in the assay on HCC-2998 colon it was 77.3%. In the assay with KM12 colon, the growth was 25.7%.
Take `O=C(Nc1ccc(-n2ccc3c(NC(=O)c4ccccc4)ncnc32)cc1)c1cccc(C(F)(F)F)c1`: the growth is 57.8% in the assay with T-47D breast; 51.9% with BT-549 breast; 38.3% with MDA-MB-435 melanoma; 36.4% in the assay on MCF7 breast; 22.3% in the assay on HCT-116 colon; 59.8% in the assay with HCC-2998 colon. For the same compound, the growth in the assay on KM12 colon is 30%.
On to `CCN(CC)CCNCC(O)Cc1ccc(OC)cc1` (stereo not drawn), for which the growth with T-47D breast is 91.5%; in the assay with BT-549 breast, 83.9%; in the assay on MDA-MB-435 melanoma, 108%; in the assay on MCF7 breast, 103%; in the assay on HCT-116 colon, 82.4%; with HCC-2998 colon it was 101%. Also, in the assay on KM12 colon, the growth is 106%.
For `COc1cc(NC(C)CCCN2C(=O)c3ccccc3C2=O)c2ncccc2c1OC` (stereo not drawn), the growth was 66.8% in the assay on T-47D breast; 91.2% in the assay with BT-549 breast; 92.1% with MDA-MB-435 melanoma; 41.8% with MCF7 breast; 84.5% in the assay on HCT-116 colon; 124% in the assay with HCC-2998 colon. Besides, the growth in the assay with KM12 colon was 80.2%.
For the compound `Cc1cc(NCCN(C(C)C)C(C)C)nc(/N=C(\N)Nc2ccc(Cl)c(C(F)(F)F)c2)n1`, the growth with T-47D breast was -54.3% (active); with BT-549 breast, -64.6% (active); in the assay with MDA-MB-435 melanoma it was -73.9% (active); in the assay on MCF7 breast, -78.4% (active); in the assay with HCT-116 colon, -100% (active); in the assay with HCC-2998 colon it was -96.7% (active). Besides, the growth with KM12 colon is -92.6% (active).
Take `O=C1/C(=C/c2cccc3cnccc23)Cc2cc(F)ccc21`: the growth in the assay on T-47D breast is 42.7%; in the assay on BT-549 breast it was 89%; with MDA-MB-435 melanoma, 101%; in the assay with MCF7 breast, 58.9%; in the assay with HCT-116 colon, 80.7%; in the assay on HCC-2998 colon, 106%. For the same compound, the growth with KM12 colon is 92.1%.
For the compound `COC(=O)Nc1nc2ccc(Sc3ccccc3)cc2[nH]1`, the growth was 60.8% in the assay on T-47D breast; 49.5% in the assay with BT-549 breast; -45.2% (active) in the assay on MDA-MB-435 melanoma; 21.4% in the assay with MCF7 breast; 15% in the assay on HCT-116 colon; 0.2% (active) in the assay with HCC-2998 colon. Moreover, the growth in the assay on KM12 colon is 3.07% (active).
With `CC(C(C(=O)N1CCCCC1)N1CCCCC1)N1CCCCC1` (stereo not drawn), the growth was 107% with T-47D breast; 111% with BT-549 breast; 109% in the assay with MDA-MB-435 melanoma; 104% with MCF7 breast; 97% in the assay on HCT-116 colon; 107% in the assay on HCC-2998 colon. In addition, in the assay with KM12 colon, the growth is 113%.
Turning to `Cc1ccc(Cn2cc(COc3ccc4c5ccnc(C)c5n(CCCc5ccccc5)c4c3)nn2)cc1`, the growth was 89.9% in the assay with T-47D breast; 90.1% in the assay on BT-549 breast; 106% with MDA-MB-435 melanoma; 86.2% in the assay with MCF7 breast; 60% in the assay with HCT-116 colon; 102% with HCC-2998 colon. For the same compound, the growth in the assay on KM12 colon was 97.9%.
As to `Cc1cn(C2CC(F)C(CO)O2)c(=O)[nH]c1=O` (stereo not drawn), the growth in the assay on T-47D breast was 98%; with BT-549 breast, 80.7%; in the assay on MDA-MB-435 melanoma, 78.2%; in the assay with MCF7 breast it was 113%; with HCT-116 colon, 95.6%; in the assay with HCC-2998 colon, 100%. Besides, the growth with KM12 colon is 99.1%.
In the case of `CC/C(=C(\CC)c1ccc(OCCN(CC)CC)cc1)c1ccc(OCCN(CC)CC)cc1`, the growth was 12.3% in the assay with T-47D breast; 15.4% with MDA-MB-435 melanoma; 9.59% (active) in the assay on SW-620 colon; 30.1% in the assay on MCF7 breast; 16.7% in the assay with HCT-116 colon; 63.2% with HCC-2998 colon. Also, the growth in the assay with KM12 colon was 33.5%.
`CC(=O)N[C@@H](CNC(=O)c1cc(NC(=O)c2cc(NC(=O)c3cc(NC(=O)c4nccn4C)cn3C)cn2C)cn1C)CC(=O)Nc1cn(C)c(C(=O)Nc2cc(C(=O)Nc3cc(C(=O)Nc4cc(C(=O)NCCCN(C)CCCNC(=O)c5cccc(C(=O)O)c5)n(C)c4)n(C)c3)n(C)c2)n1`: the growth is 41.5% in the assay with T-47D breast; 95.5% with MDA-MB-435 melanoma; 90.9% in the assay on SW-620 colon; 77.8% with MCF7 breast; 43.9% in the assay on HCT-116 colon; 106% in the assay on HCC-2998 colon. Also, the growth in the assay with KM12 colon is 42.6%.
As for `COc1ccc(/C(=C/c2cc(OC)c(OC)c(OC)c2)[N+](=O)[O-])cc1`, the growth in the assay with T-47D breast was 6.27% (active); in the assay on MDA-MB-435 melanoma it was 7.21% (active); in the assay on SW-620 colon it was -31% (active); with MCF7 breast, 1.7% (active); in the assay with HCT-116 colon, 11.8%; in the assay with HCC-2998 colon, 91.5%. Also, the growth in the assay with KM12 colon is 15.5%.
